TCR act – T cell receptor activation; primary human leukocytes, anti-CD3, IL-2 HTRF, 48 h; Potency, µM (titrated, usually from 9.22 µM), usual class: activators; 330,000 tested, under 10 active
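Compounds are tested in HTS on primary human leukocytes co-incubated with a-CD3 beads for 48 hr. IL-2 output is measured by time-resolved FRET.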
PLK1 PBD block – blocks phosphopeptide binding to human PLK1 polo-box domain | Plk1 PBD binding of FITC phosphopeptide, fluorescence polarization | Potency, µM, hits mostly inhibitors | 360,000 tested, 2.8% active | AID 720504; note: series mostly up to about 57 µM; nearly all actives have a fitted effect of over 65% in size
FEN1 inh – human FEN1 inhibition | Recombinant FEN1 flap cleavage, fluorescence, 15 min | Potency, µM (highest dose often 114 µM), hits mostly inhibitors | AID 588795 | P39748 | 390,000 tested, 0.35% active; note: nearly all actives have a fitted effect of over 65% in size
Target sequence (P39748 whole entry, looked up): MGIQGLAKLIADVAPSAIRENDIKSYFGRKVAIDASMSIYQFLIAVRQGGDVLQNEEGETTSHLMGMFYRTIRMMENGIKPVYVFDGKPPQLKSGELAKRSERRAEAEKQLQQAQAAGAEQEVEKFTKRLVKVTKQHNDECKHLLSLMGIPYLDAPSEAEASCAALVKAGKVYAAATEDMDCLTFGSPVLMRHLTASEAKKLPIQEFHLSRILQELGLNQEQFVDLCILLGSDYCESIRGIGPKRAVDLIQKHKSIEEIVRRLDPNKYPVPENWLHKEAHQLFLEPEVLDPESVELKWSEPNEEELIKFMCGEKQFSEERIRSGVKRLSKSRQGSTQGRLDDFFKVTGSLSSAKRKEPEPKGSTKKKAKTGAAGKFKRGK
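FEN1 at 10 nM preincubated with compounds 15 min at room temperature, then flap DNA substrate added at 50 nM final. Signal read at 0 and 15 min; concentration-response fitted with four-parameter Hill equation.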
PI5P4K alpha inh – PI5P4K alpha (human) kinase inhibition. PI5P4Kalpha enzyme, ADP-Glo luminescence, 60 min; hits give low values. max response, %. 330,000 tested, 1.2% active. P48426. AID 652105; active = max response of -50% or lower; inconclusive = between -30% and -50%; inactive = -30% or higher; note: value at the top dose of about 77 µM
Target sequence (P48426 whole entry, looked up): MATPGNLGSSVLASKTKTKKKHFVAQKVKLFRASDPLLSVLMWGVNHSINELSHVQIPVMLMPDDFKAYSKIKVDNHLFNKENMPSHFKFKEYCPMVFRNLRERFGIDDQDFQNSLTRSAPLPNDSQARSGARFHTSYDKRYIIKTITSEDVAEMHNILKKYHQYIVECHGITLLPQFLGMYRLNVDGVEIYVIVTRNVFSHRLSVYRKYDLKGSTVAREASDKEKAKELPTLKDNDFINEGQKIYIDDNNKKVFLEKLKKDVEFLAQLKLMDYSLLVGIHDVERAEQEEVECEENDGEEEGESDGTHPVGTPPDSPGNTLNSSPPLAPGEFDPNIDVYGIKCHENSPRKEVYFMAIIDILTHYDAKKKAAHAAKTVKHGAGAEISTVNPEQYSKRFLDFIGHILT
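Reactions run in 0.038 M HEPES pH 7.4, 0.28 mM EGTA, 0.1% CHAPS and 5% DMSO, with PI5P4Kalpha, substrate, compound and 5 microM ATP final, one hour at room temperature. Readout is ADP-Glo luminescence.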
WRN helicase inh – WRN helicase (human) inhibition; WRN helicase unwinding, fluorescent forked duplex, kinetic; Potency, µM (series often up to 114 µM), usual class: inhibitors; AID 651768; 360,000 tested, 0.46% active; Q14191; note: nearly all actives have a fitted effect of over 55% in size
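Fluorescence dequenching readout, ex 525 nm/em 598 nm, kinetic mode: forked duplex DNA (100 nM final) with adjacent fluorophore and quencher unwound by WRN (20 nM final) with 2 mM ATP. Compound preincubation 15 min, room temperature.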
VDR inhibitor – blocks the human vitamin D receptor; Potency, µM, usual class: inhibitors; 400,000 tested, 0.93% active; P11473; VDR-SRC2-3 peptide fluorescence polarization, 2 h
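Signal is fluorescence polarization, reporting how far test compounds block the interaction of VDR with the SRC2-3 coregulator peptide after a 2 h room-temperature incubation.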
Each line names hits and unclear results; the compound was inactive in the other large screens; ! = a repeat was not active. Only some compounds are listed: those with a hit (about 3.7% of all), similar ones and a draw of the others. Unless noted, calls come from the whole dose curve; as a rule, active = well fitted curve in the direction sought with a large enough effect; inconclusive = small, poorly fitted or top-dose-only effect, or another doubt; inactive = no such curve, though single readings can be large; an effect the other way counts as inactive or inconclusive.

CCNc1ncc2nc(C)c(=O)n(Cc3cccs3)c2n1	none (no result: TCR act, PLK1 PBD block, FEN1 inh, PI5P4K alpha inh, WRN helicase inh)
CCCCn1c(SCC(=O)c2ccc(OC)cc2OC)nc2cc(S(N)(=O)=O)ccc21	PI5P4K alpha inh -54, WRN helicase inh inconclusive
CC(C)(C)c1ccc(O)c(N=Cc2cc3c(cc2[N+](=O)[O-])OCO3)c1	PLK1 PBD block 27µM, VDR inhibitor inconclusive
Cc1ccc(Nc2c(-c3ccncc3)nc3ccc(C)cn23)cc1	none (no result: TCR act, PLK1 PBD block, PI5P4K alpha inh, WRN helicase inh)
CN(Cc1ccco1)S(=O)(=O)c1ccc(CN2C(=O)c3cccnc3C2=O)s1	PLK1 PBD block 27µM
Cc1ccc(C)c(OCCn2cc(/C=C(\C#N)C(=O)NCC3CCCO3)c3ccccc32)c1 (configuration not stated)	PLK1 PBD block 30µM
O=C(O)c1ccc(/C=N/NC(=O)c2cc(-c3ccc4c5c(cccc35)CC4)n[nH]2)cc1	PLK1 PBD block inconclusive, FEN1 inh inconclusive, PI5P4K alpha inh -73, WRN helicase inh inconclusive (no result: TCR act)
O=C(O)CCc1ccc(-c2ccccc2)o1	PLK1 PBD block inconclusive, VDR inhibitor 20µM
COc1ccc(Br)cc1CNC(=O)CCSCc1ccc(Cl)cc1	none (no result: TCR act, PLK1 PBD block, PI5P4K alpha inh, WRN helicase inh)
O=C(Nn1c(-c2ccncc2)nc2ccccc2c1=O)c1ccc(Br)cc1	none
CCOC(=O)CNC(=O)CSc1nc(-c2ccc(C)cc2)ns1	VDR inhibitor inconclusive
Cc1ccc(C=C2C(=O)c3ccccc3C2=O)s1	PLK1 PBD block 17µM, WRN helicase inh inconclusive
c1ccc2c(CCc3c[nH]c4ccccc34)ccnc2c1	none (no result: TCR act, PLK1 PBD block, PI5P4K alpha inh, WRN helicase inh, VDR inhibitor)
Cn1c(N)c(C(=O)COC(=O)CSc2cccc3cccc(Cl)c23)c(=O)n(C)c1=O	PLK1 PBD block 27µM, PI5P4K alpha inh inconclusive
COc1ccc(C2=Nc3cccc4cccc(c34)N2)cc1	none (no result: PI5P4K alpha inh)
C=C(C)C(=O)OCCOC(=O)C(=C)C	none (no result: TCR act, PLK1 PBD block, FEN1 inh, PI5P4K alpha inh, WRN helicase inh)
C=CCN(C(=O)Cc1cccs1)c1nc(-c2ccc(S(C)(=O)=O)cc2)cs1	PI5P4K alpha inh -63
CCC(=O)Nc1cc(Cl)ccc1C(=O)O	none
COc1ccc(CCN2C(=O)CC(Cc3ccc(C)cc3)C2=O)cc1OC (configuration not stated)	PLK1 PBD block 12µM, PI5P4K alpha inh -69, WRN helicase inh inconclusive, VDR inhibitor inconclusive
CCOc1cc(/C=C(\C#N)C(=O)Nc2ccccn2)ccc1O	none
CNc1nc(N/N=C/c2cc([N+](=O)[O-])ccc2F)nc(Nc2ccccc2)n1	none
COC/C=C/C1=CC2=CC(=O)C(C)(OC(=O)c3cnc4ccccc4n3)C(=O)C2=CN1CC(C)C (configuration not stated)	FEN1 inh inconclusive
CCOC(=O)COc1ccc(CC)cc1C(=O)c1ccn2nc(-c3ccccc3)cc2n1	none (no result: TCR act, PLK1 PBD block, PI5P4K alpha inh, WRN helicase inh)
C1=C/C(=C2/C=Cc3ccccc32)c2ccccc2N1	none (no result: TCR act, PLK1 PBD block, PI5P4K alpha inh, WRN helicase inh, VDR inhibitor)
CCOC(=O)c1c(C)oc2c1c(CN1CCN(CCO)CC1)c(O)c1ccccc12	PLK1 PBD block 1.7µM, PI5P4K alpha inh -98, WRN helicase inh inconclusive, VDR inhibitor inconclusive
CC(/C=C1\SC(=S)N(C(C(=O)O)c2ccccc2)C1=O)=C\c1ccccc1 (configuration not stated)	PLK1 PBD block 27µM
O=C(C[n+]1c(Cl)ccc2ccccc21)c1ccc2ccccc2c1	none (no result: TCR act, PLK1 PBD block, PI5P4K alpha inh, WRN helicase inh, VDR inhibitor)
COc1cc2nc(NCCc3ccccc3)n3nc(-c4cccnc4)nc3c2cc1OC	none (no result: TCR act, PLK1 PBD block, PI5P4K alpha inh, WRN helicase inh)
CC[C@@H](C)[C@@H](CO[C@@H](Cc1ccccc1)C(=O)N[C@@H](CCS(C)(=O)=O)C(=O)OC(C)C)NC[C@@H](N)CS	VDR inhibitor 10µM (no result: TCR act, PLK1 PBD block, FEN1 inh, PI5P4K alpha inh, WRN helicase inh)
CCSC1(SCC)N=C(N)C2(C#N)C(c3ccc(OC)c(OC)c3OC)C12C#N (configuration not stated)	PLK1 PBD block 13.4µM, VDR inhibitor inconclusive
COC(=O)c1cc(=O)nc(NN=C2c3ccccc3-c3ccccc32)s1	PLK1 PBD block 29.9µM (no result: TCR act, FEN1 inh, VDR inhibitor)
Cc1ccc(CNC(=O)c2nc(S(=O)(=O)Cc3ccc(C)cc3)ncc2Cl)cc1	none (no result: TCR act, PLK1 PBD block, PI5P4K alpha inh, WRN helicase inh)
CC(=O)NC(CC(=O)OCC(=O)c1c(N)n(C)c(=O)n(C)c1=O)c1ccccc1 (configuration not stated)	PLK1 PBD block 24µM, VDR inhibitor inconclusive
O=C(COc1ccc2oc3c(c2c1)CCCC3)Nc1ccc(Cl)cc1	none (no result: TCR act, PLK1 PBD block, PI5P4K alpha inh, WRN helicase inh)
NC(N)=NCCC[C@@H](N)C(=O)NCC(=O)N[C@@H](CC(=O)O)C(=O)N[C@@H](Cc1c[nH]c2ccccc12)C(=O)O	none (no result: TCR act, PLK1 PBD block, FEN1 inh, PI5P4K alpha inh, WRN helicase inh)
CCOC(=O)C(=Cc1ccc(OCc2ccc([N+](=O)[O-])cc2)c(OC)c1)C(=O)OCC	VDR inhibitor 79.4µM
COCc1nnc(NS(=O)(=O)c2ccc(NC(C)=O)cc2)s1	none
CCN(CCN(C)Cl)/[N+]([O-])=N/Oc1ccc([N+](=O)[O-])cc1[N+](=O)[O-]	none (no result: TCR act, PLK1 PBD block, PI5P4K alpha inh, WRN helicase inh, VDR inhibitor)
CC(C)c1ccc(NC(=O)c2cnc3sc(N4CCCC4)nn3c2=O)cc1	none (no result: TCR act, PLK1 PBD block, PI5P4K alpha inh, WRN helicase inh)
COc1ccc(-c2nc3c([nH]2)c(=O)n(C)c(=O)n3C)c(OC)c1	none (no result: PI5P4K alpha inh)
CCN(CC)S(=O)(=O)c1ccc(OCCNS(C)(=O)=O)cc1	PLK1 PBD block 3µM, PI5P4K alpha inh inconclusive, WRN helicase inh inconclusive, VDR inhibitor 28µM
O=C1NC(=S)S/C1=C\c1cccc([N+](=O)[O-])c1	FEN1 inh inconclusive, PI5P4K alpha inh -65, VDR inhibitor inconclusive
O=S(c1ccccc1O)S(=O)c1ccccc1O (configuration not stated)	PLK1 PBD block 0.6µM, FEN1 inh inconclusive, PI5P4K alpha inh -83, WRN helicase inh 14µM, VDR inhibitor 35µM
COC(=O)[C@@H](N)CS	PLK1 PBD block 24µM, PI5P4K alpha inh inconclusive, VDR inhibitor 20µM!
CCCOc1ccc(N2C(=O)CC(NCc3ccc(S(N)(=O)=O)cc3)C2=O)cc1 (configuration not stated)	none
Cc1ccc(N=Cc2cc3c(cc2[N+](=O)[O-])OCO3)cc1[N+](=O)[O-]	PLK1 PBD block inconclusive, PI5P4K alpha inh -65, VDR inhibitor inconclusive
CCOC(=O)c1nc(NCc2ccccc2)sc1C	PLK1 PBD block 6.7µM, PI5P4K alpha inh inconclusive, VDR inhibitor 71µM
CCCCCN=c1ccn(Cc2ccccc2)c2ccccc12	none (no result: TCR act, PLK1 PBD block, FEN1 inh, PI5P4K alpha inh, WRN helicase inh)
CC1C2(C)OC(=N)C(C#N)(C(C)O2)C1(C#N)C#N (configuration not stated)	WRN helicase inh 79µM
CCOC(=O)C(Cc1ccc(NC(=O)/C(=C/c2ccccc2)NC(=O)c2ccccc2)cc1)N1C(=O)c2ccccc2C1=O (configuration not stated)	none
CC(C)CN(C(=O)CSc1nnc2c(Cl)cc(C(F)(F)F)cn12)C1CCS(=O)(=O)C1 (configuration not stated)	PLK1 PBD block 27µM
Cc1cccc(CSCc2ccc(C(=O)O)o2)c1	PLK1 PBD block 24µM
O=C1NC(=S)SC1=C1CCCCCC1	PLK1 PBD block inconclusive, PI5P4K alpha inh -57, VDR inhibitor inconclusive
CCCc1cc(=O)[nH]c(SCC(=O)c2ccc3c(c2)NC(=O)CO3)n1	VDR inhibitor inconclusive
Cc1sc2ncnc(SCC(=O)N3CCCC3)c2c1C	none
O=S(=O)(Nc1ccc(C(F)(F)F)cc1)c1cnc[nH]1	PLK1 PBD block 30µM, PI5P4K alpha inh inconclusive
COc1ccccc1N1CCN(CCn2c(=O)[nH]c3c([nH]c4ccccc43)c2=O)CC1	none (no result: TCR act, PLK1 PBD block, FEN1 inh, PI5P4K alpha inh, WRN helicase inh)
CC(/C=C1\SC(=S)N(CC(=O)O)C1=O)=C\c1ccccc1	PLK1 PBD block inconclusive, VDR inhibitor 45µM
